Measured values as given in PubChem BioAssay (NCI).
About 79,000 compounds went through this panel and 15% of them were active in at least one assay; those are over-represented in the sample as a whole. Unmarked numbers belong to inactive results. Calls of active or inactive are those of the source. No stated cut-off is given here; in the data, active means growth inhibition above about 70%; inactive means the rest.

What was measured:
[1] = NCI Yeast Anticancer Drug Screen. Data for the rad50 strain (AID 155);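 further: 0% = growth of vehicle-only cultures of the same strain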; settings: S. cerevisiae rad50 strain growth inhibition; at 50.0 µM; hits give high values
In short: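 Inhibition values express reduced yeast growth in compound-treated cultures relative to vehicle-treated controls.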

[2] = NCI Yeast Anticancer Drug Screen. Data for the mec2-1 strain (AID 157); settings: S. cerevisiae mec2-1 strain, at 50.0 µM, hits give high values
In short: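 Yeast mec2-1 mutant treated with compound. Readout: growth inhibition vs vehicle controls.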

[3] = NCI Yeast Anticancer Drug Screen. Data for the sgs1 mgt1 strain (AID 161);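 further: 0% = growth of cultures given vehicle only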; settings: S. cerevisiae sgs1 mgt1 strain, at 50.0 µM, hits give high values
In short: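 Genetically altered yeast, compound exposure, growth inhibition relative to vehicle.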

[4] = NCI Yeast Anticancer Drug Screen. Data for the cln2 rad14 strain (AID 165);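 further: 0% = growth equal to vehicle treated cultures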; settings: S. cerevisiae cln2 rad14 strain, at 50.0 µM, hits give high values
In short: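 cln2 rad14 yeast strain; compound exposure; growth inhibition read vs vehicle controls.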

[5] = NCI Yeast Anticancer Drug Screen. Data for the bub3 strain (AID 167); settings: S. cerevisiae bub3 mutant strain, at 50.0 µM, hits give high values
In short: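 Steps: expose the mutant yeast strain to compound; grow alongside vehicle-treated cultures; measure growth; express inhibition against the vehicle cultures.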

[6] = NCI Yeast Anticancer Drug Screen. Data for the mlh1 rad18 strain (AID 175); settings: S. cerevisiae mlh1 rad18 strain growth inhibition; at 50.0 µM; hits give high values
In short: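 Yeast w/ defined DNA-repair lesions; compound exposure; growth vs vehicle controls → % inhibition.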

SMILES	growth inhibition [1]	growth inhibition [2] [%]	growth inhibition [3]	growth inhibition [4] [%]	growth inhibition [5]	growth inhibition [6] [%]
O=C(NC(=O)c1ccccc1)OC(c1ccccc1)C1CO1 (configuration not stated)	-0.7%	9.65	11.4%	8.55	-34.1%	18.8
CCOc1ccc2nc(/C=C/c3ccccc3)ccc2c1	13.9%	-3.65	13.8%	-3.75	9.85%	14.8
C=C(Nc1ccc(OC)cc1OC)C(=O)Cc1cccc[n+]1[O-]	6.25%	-2.45	-10.5%	-2.4	-3.4%	-8.8
C/C(CC(O)(C(F)(F)F)C(F)(F)F)=N\N	-31.9%	-49.8	-20.4%	-7.6	-4.5%	-23.4
CC(=O)/C(=C/N1C(=O)CC(=O)NC1=S)C(=O)Nc1ccccc1	-24.8%	-26.5	-39.9%	3.85	-17.5%	-20.7
BrCCCC1OCCO1	93.8% (active)	53	85.8% (active)	43.5	73.4% (active)	60.2
CC(=O)c1ccc(N=C2c3ccccc3CN2c2ccc(C(C)=O)cc2)cc1	11.8%	-13.6	-6.75%	-10.6	-5.25%	4.5
COc1ccc(Nc2nc3c([nH]2)c(=O)n(C)c(=O)n3C)cc1	-15.6%	5.1	-11.3%	6.9	-1.3%	13.3
CCOC1=C/C(=N\NC(N)=O)CCC1	9.35%	7.2	-1.1%	27.8	3.95%	0.1
Cc1c([N+](=O)[O-])cc(C(C)(C)C)c(OS(=O)(=O)N(C)C)c1[N+](=O)[O-]	34%	10.4	34.5%	13.1	18.1%	26.6
NC(N)=NC(N)=Nc1ccccc1Br	-20.9%	-19.5	-4.4%	-26.1	7.05%	-3.85
CN1N=C(c2ccncc2)OC1c1ccc(C(F)(F)F)cc1 (configuration not stated)	13.9%	-20.6	1.35%	11.3	-19.6%	-12.5
CCC(=O)NCCc1ccccc1	-16.2%	29.6	14.3%	-13.1	-5.8%	-10.4
Cc1nc2sccc2c(=O)n1C	-4.5%	-3.6	-0.9%	-4.1	0.2%	-4.35
O=C1CC2C(=O)N(Cc3ccccc3)C1C(S(=O)(=O)c1ccccc1)C2S(=O)(=O)c1ccccc1 (configuration not stated)	10.4%	9.4	2.75%	26.9	-8.7%	23.9
Cn1c(=O)oc2cc(C(=O)CN3CCN(Cc4ccc5c(c4)OCO5)CC3)c(Cl)cc21	29.5%	26.4	61.8%	26.1	53.4%	23.1
CCOC(=O)c1nc2ccc(C(F)(F)F)cc2nc1NCc1ccc(OC)c(OC)c1	5.7%	6.65	-28%	-13.1	-23.5%	-24.8
Nc1cnc2c(c1)c(=O)nc1n2CCS1	-0.45%	9.65	6.6%	5.3	0.5%	-27.1
COc1cc2c[n+](C)c3ccccc3c2cc1OC	4.75%	12	-16.6%	-7.3	-21.1%	-6.35
CC(C)c1ccc(O)c(Cc2cc(C(C)C)cc(Cc3cc(C(C)C)ccc3O)c2O)c1	-14.3%	-3.2	-10.2%	4.6	1.1%	-3.25
O=C(/C=C/c1ccccc1)CCc1c(O)c2ccccc2oc1=O	9.05%	-5.3	0.45%	31.1	1.85%	28.8

SMILES	growth inhibition [1]	growth inhibition [2] [%]	growth inhibition [3]	growth inhibition [4] [%]	growth inhibition [5]	growth inhibition [6] [%]
O=CNCCNC=O	0.05%	-2.25	-15%	-12.7	0.65%	-1.85
Nc1nc(Cl)c(Cl)nc1C(=O)O	-4.65%	10.4	2.3%	-32.6	-4.25%	-1.15
O=C(O)COc1ccccc1C1CCCCC1	0.15%	7.6	6.25%	-4.9	-18.6%	-2.2
CCOC(CCl)(NC(C)=O)C(=O)OC (configuration not stated)	-0.5%	-9.7	-9.55%	-8.75	4.3%	-8.1
CS(=O)(=O)OC1COCOC1C1OCOCC1OS(C)(=O)=O (configuration not stated)	7.8%	1.35	10.5%	-10.4	-6%	-0.55
CC1CC(C)(C)OC(C2CC=CCC2)O1 (configuration not stated)	-12.7%	-19.6	-13.8%	-1.95	2.35%	2.7
C=CCc1ccc(OC(=O)CC)c(OC)c1	-8.1%	-22.4	-16.4%	-8.75	-10.8%	-9.95
COCC(=O)c1ccccc1	14.3%	1.7	5.3%	6	-0.65%	32.9
CC(C1CCCC1=O)C1CCCC1=O (configuration not stated)	-1.1%	-17.8	-5.05%	5.35	-11.9%	-10.4
COc1ccccc1C(CC(=O)c1ccccc1)Sc1ccccc1N (configuration not stated)	26.9%	33.9	38.8%	4.1	26.4%	12.3
CCOC(=O)c1ccccc1Nc1c(C(=O)OCC)cnc2cc3c(cc12)OCO3	-13.8%	3.95	-9.85%	2.85	-0.25%	-7.8
COc1ccc(/C=C2\C(=O)N(C(=O)Cc3ccccc3)N=C2C)cc1OC	-20.3%	-20.2	-59.1%	-16.8	-12.4%	-42.6
CC1CCCc2c(CC3CC(=O)NC(=O)C3)nc(N)nc21 (configuration not stated)	6.75%	5.25	-18.8%	-7.85	-4.7%	-23.4
O=C(Oc1ccc(C(=O)c2ccccc2)cc1)C(Cl)=C(Cl)Cl	-6.95%	-1.75	7.7%	-55.8	7.35%	-4
CNC1NC(=O)c2ccccc2N1Cc1ccc(F)cc1 (configuration not stated)	5.7%	4.5	-23.1%	-19.6	-12.1%	-4.25
C[Si](C)(CNCCN)O[Si](C)(C)CNCCN	6.3%	-18.8	-3.3%	13.1	5.9%	13.3
CC(C)CC(=O)Cc1nc2n(c1O)C(=N)N=N2	-35.5%	-15.9	-14.2%	-40.7	-11.8%	-20.1
O=C1c2cccc3cc([N+](=O)[O-])cc(c23)C(=O)N1CC1CCCO1 (configuration not stated)	75.3% (active)	15.8	30.6%	18.1	26.1%	3.15
Cc1ccc(N=NN(C)C)cc1NC(=O)NCC(=O)OC(C)(C)C	4.7%	8.7	4.95%	-31.6	7.25%	7.8
COc1ccc(C)cc1NC(=S)NC(=O)c1cccc([N+](=O)[O-])c1	2.25%	4.85	4.45%	-2.5	20.2%	0.3
COC(=O)C1=CCS(=O)(=O)C1	-7.45%	-7.8	-4.3%	6.1	15%	-9.5
